Here are results for four compounds from PubChem BioAssay AID651663 (NMMLSC, 2012).

Calls of active or inactive are those of the source.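 The calls were made as follows: active = fitted half-maximal signal drop concentration below 100 µM; inactive = the rest.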

ATP-binding cassette sub-family B member 6 (Homo sapiens), sequence (Q9NP58 whole entry, looked up): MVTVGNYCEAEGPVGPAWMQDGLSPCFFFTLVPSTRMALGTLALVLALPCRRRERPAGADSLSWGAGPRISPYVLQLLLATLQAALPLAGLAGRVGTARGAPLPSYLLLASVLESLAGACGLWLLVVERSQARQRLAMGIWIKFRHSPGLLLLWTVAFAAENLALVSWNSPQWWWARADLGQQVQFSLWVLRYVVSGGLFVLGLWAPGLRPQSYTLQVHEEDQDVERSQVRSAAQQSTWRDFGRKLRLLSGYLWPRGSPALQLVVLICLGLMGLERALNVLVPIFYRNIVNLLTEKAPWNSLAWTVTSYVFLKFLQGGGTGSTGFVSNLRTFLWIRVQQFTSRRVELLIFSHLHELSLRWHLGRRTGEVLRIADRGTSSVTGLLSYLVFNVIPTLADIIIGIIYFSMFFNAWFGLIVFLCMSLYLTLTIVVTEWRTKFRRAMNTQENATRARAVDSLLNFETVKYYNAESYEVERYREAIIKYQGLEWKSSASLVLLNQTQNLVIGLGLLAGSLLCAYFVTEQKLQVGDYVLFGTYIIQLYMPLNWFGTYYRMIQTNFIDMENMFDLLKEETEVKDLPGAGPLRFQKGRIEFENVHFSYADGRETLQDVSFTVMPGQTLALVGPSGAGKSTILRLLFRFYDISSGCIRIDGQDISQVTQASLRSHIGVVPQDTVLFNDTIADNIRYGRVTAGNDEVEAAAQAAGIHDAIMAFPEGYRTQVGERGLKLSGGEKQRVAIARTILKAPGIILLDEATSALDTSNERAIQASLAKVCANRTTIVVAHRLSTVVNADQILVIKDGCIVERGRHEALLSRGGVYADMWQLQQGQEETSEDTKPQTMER

The test addresses ATP-binding cassette sub-family B member 6 (Homo sapiens) (UniProt Q9NP58). Put plainly: ABCB6 transporter inhibitors, porphyrin accumulation, dose response, flow cytometry, K562-ABCB6 cells, powder set 01 (AID 651663). As to conditions: 1 h; series mostly up to 100 µM. For orientation: Flow cytometry measures light scatter and fluorescence of single cells or particles in a stream.
For `CC(=O)Nc1ccc(NC(=O)c2nc(S(=O)(=O)Cc3cccc(C)c3)ncc2Cl)cc1`, the compound was called inactive.
Take `CC(=O)Nc1ccc(NC(=O)c2nc(S(=O)(=O)Cc3ccccc3)ncc2Cl)cc1`: the compound was called inactive.
The value for `CCOc1ccccc1NC(=O)c1nc(S(=O)(=O)Cc2cccc(C)c2)ncc1Cl` was “inactive”.
The value for `CCc1ccc(NC(=O)c2nc(S(=O)(=O)Cc3ccccc3)ncc2Cl)cc1` was “inactive”.
